Test results reported in ChEMBL document CHEMBL3988442, “University of Dundee, Small-Polar-MMV Screening Library” (2021).
Screen size: about 48,000 compounds; about 13,000 (27%) showed an effect of 50% or more. This is one part of the list.

Tested on: Wolbachia pipientis
Assay: Anti-Wolbachia Cell-Based Screen
Type: functional
Parameters: scale not given: in the data most compounds retested in dose-response had high values
Conditions: 5 µM

Going from CC(C)(N)c1nc(C(F)F)cc(=O)[nH]1.Cl to Cc1cc(NC(=O)CNC(C)(C)c2ccccc2)on1, the “Percent Effect” value rises from 0.5685% to 5.655%.

Going from CC1CN(CC(=O)NCCc2ccncc2)Cc2ccccc2O1 (centres undefined) to CCOc1nc2cnccc2n(CC(=O)NCCc2ccccc2)c1=O, the “Percent Effect” value rises from -8.36% to 107.7%.

Going from CCOc1nc2cnccc2n(CC(=O)Nc2ccccc2OC)c1=O to CCOc1nc2cnccc2n(CC(=O)NCc2ccc(C)cc2)c1=O, the “Percent Effect” value rises from 90.9% to 143.1%.

Compared with CCOc1ccc(CNC(=O)c2cnc(OC)nc2)cc1, CCOc1ccc(-n2ccc3nc(N4CCCC4)ncc3c2=O)cc1 is lower in “Percent Effect” value: -7.599% for the first, -8.321% for the second.

First: COc1ccccc1NCC(=O)Nc1cnn(Cc2ccccn2)c1
Second: O=C(COCc1ccccc1)Nc1ccccn1
The “Percent Effect” value of the first is higher: -4.871% for the first, -24.26% for the second.

Going from O=C(CN1CCC(c2cccc(F)c2)C1)NCc1ccco1 (centres undefined) to CCOc1nc2cnccc2n(CC(=O)NCc2ccco2)c1=O, the “Percent Effect” value rises from -26.03% to 96.93%.

Going from COc1ccccc1NC(=O)Cc1c(C)nc2c(c1C)c(=O)[nH]n2C to COCc1nc2ncc3c(=O)n(-c4ccccc4OC)ccc3n2n1, the “Percent Effect” value rises from -0.4507% to 126.9%.

First: Cc1nsc(N2CCN(CC(=O)NCc3cccnc3)CC2)n1
Second: CCOC(=O)N1CCN(C(=O)Cn2ccc3ncccc3c2=O)CC1
The “Percent Effect” value of the first is higher: 1.2% for the first, -21.73% for the second.

First: CCOc1nc2cccnc2n(CC(=O)NCCOC)c1=O
Second: CCOC(=O)Cn1c(=O)c(OCC)nc2cnccc21
The “Percent Effect” value of the first is lower: -3.624% for the first, 100.3% for the second.

First: CC(C)(C)n1ncc2c(=O)n(CC(=O)NCc3ccco3)cnc21
Second: CCn1cc(NC(=O)CN2C(=O)CC(C)(C)c3ccccc32)cn1
The “Percent Effect” value of the first is lower: 3.142% for the first, 116.8% for the second.

First: CC(C)N(CC(N)=O)CC(=O)N(C1=CCCCC1)C1CC1
Second: CCOC(=O)Cn1cnc2nc3n(c2c1=O)CCC3
The “Percent Effect” value of the first is higher: -0.3485% for the first, -20.3% for the second.

Compared with CCC(CC)C(=O)NS(=O)(=O)CCc1ccccc1, CCn1cc(NC(=O)NCC(O)c2ccccc2)cn1 (centres undefined) is lower in “Percent Effect” value: -5.917% for the first, -11.2% for the second.

Going from COCCn1cc(C(=O)N2CCCC2c2ccccc2C)ccc1=O (centres undefined) to Cc1ccccc1CN1CCC[C@H]1c1nc(-c2cncnc2N)no1, the “Percent Effect” value rises from -35.63% to -17.12%.

Going from Fc1cnc(N2CCn3cc(CNc4ccccn4)nc3C2)nc1.O=C(O)C(F)(F)F.O=C(O)C(F)(F)F to O=c1c2cnc(N3CCCC3)nc2ccn1-c1cccc(C(F)(F)F)c1, the “Percent Effect” value rises from -14.44% to 0.9271%.

First: OC1(CNc2cc(C(F)(F)F)nc3ccccc23)CCOCC1
Second: Cc1ccccc1-n1ccc2nc(N3CCCC3)ncc2c1=O
The “Percent Effect” value of the first is higher: 28.2% for the first, -4.338% for the second.

First: CCN1CCC(CNC(=O)C(c2ccccc2F)N(C)C)(N(C)C)CC1 (centres undefined)
Second: CCN(Cc1cnn(CC)c1)C(=O)CN1C(=O)CCc2ccccc21
The “Percent Effect” value of the first is higher: 4.874% for the first, -11.46% for the second.

Compared with CCCn1nc2c(cc1=O)CN(Cc1nnc(C3CC3)o1)CC2, CCCN1CCCn2nc(CNC(=O)CC(C)n3ccnc3C)cc2C1 (centres undefined) is lower in “Percent Effect” value: 20.46% for the first, -9.141% for the second.

First: Cc1cc(F)ccc1N1CCCC(NS(=O)(=O)CCCF)C1=O (centres undefined)
Second: Cc1ccc(NC(=O)CCc2ccco2)cc1N1CCOC1=O
The “Percent Effect” value of the first is higher: -6.348% for the first, -14.01% for the second.

First: Cn1c(SCC(O)COCc2ccccc2Cl)nnc1C1CC1 (centres undefined)
Second: CNc1cncc(C2CCCN2Cc2ccccc2OCC(=O)O)n1 (centres undefined)
The “Percent Effect” value of the first is lower: -19.68% for the first, -10.59% for the second.

First: COc1ccc(F)c(CN2CCCC(O)(CNCc3ccon3)C2=O)c1 (centres undefined)
Second: COc1cccc(CN2CCCC2c2ccc[nH]2)c1 (centres undefined)
The “Percent Effect” value of the first is lower: -2.252% for the first, 13.97% for the second.

Compared with CC(C)N(C)C(=O)c1ccc(Cl)c(NC(=O)CCN2C(=O)CCC2=O)c1, CCN1C(=O)C(C)(C)c2cc(NC(=O)c3ccco3)ccc21 is lower in “Percent Effect” value: -4.274% for the first, -4.693% for the second.

Compared with Cc1c(NC(C)C(C)C)cccc1C(=O)NCc1ccnn1C (centres undefined), COC(=O)C(CNC(=O)Nc1nncs1)Cc1cccc(C)c1 (centres undefined) is lower in “Percent Effect” value: 9.043% for the first, -9.936% for the second.

Going from CC(=O)NCCC(=O)NCc1cccnc1-n1cnc2ccccc21 to NC(=O)CCn1cc(CNCc2csc(N)n2)c2ccccc21, the “Percent Effect” value rises from -3.508% to -0.3339%.

Going from CCN(CC)S(=O)(=O)CCNc1ncnc2cc(F)c(F)cc12 to CN(Cc1nccn1C)S(=O)(=O)Cc1cccc(C#N)c1, the “Percent Effect” value rises from 0.3954% to 6.063%.

Compared with O=C(c1csc(C2CC2)n1)N1CCCC1Cn1cccn1 (centres undefined), O=C(c1csc(C2CC2)n1)N1CCCCC1Cn1cccn1 (centres undefined) is lower in “Percent Effect” value: 109.4% for the first, 99.33% for the second.

First: COCc1nc(C(=O)N2CCCCC2Cn2cccn2)cs1 (centres undefined)
Second: COc1cccc(CN(C(=O)Nc2nncs2)C2CCC(O)CC2)c1 (centres undefined)
The “Percent Effect” value of the first is lower: 0.9161% for the first, 4.875% for the second.

Compared with Cc1ccccc1CN1CCCC1c1cncc(Nc2nncs2)n1 (centres undefined), Cc1cccc(CN2CCCC2c2cncc(Nc3nncs3)n2)c1 (centres undefined) is lower in “Percent Effect” value: 132.3% for the first, 111.5% for the second.

Going from COc1cccc(CN2CCCC2c2cncc(Nc3nncs3)n2)c1 (centres undefined) to COCc1nc2ncc3c(=O)n(-c4cccc(OC)c4)ccc3n2n1, the “Percent Effect” value falls from 147.7% to 97.73%.

Compared with CCc1ncc(C(=O)N2CCN(c3cnn(C)c(=O)c3)CC2)cn1, O=c1c2cnc(N3CCCC3)nc2ccn1-c1cccc(F)c1 is higher in “Percent Effect” value: -4.796% for the first, -1.705% for the second.

Going from COCc1nc2ncc3c(=O)n(-c4ccc(OC)cc4)ccc3n2n1 to COCc1nc2ncc3c(=O)n(-c4ccc(C(C)=O)cc4)ccc3n2n1, the “Percent Effect” value falls from 103.2% to 38.7%.

Going from O=c1c2cnc(N3CCCCC3)nc2ccn1-c1ccccc1F to CCn1ccc(NC(=O)CN2C(=O)CC(C)(C)c3ccccc32)n1, the “Percent Effect” value rises from 37.48% to 127.7%.

Going from CCCOCC(=O)Nc1ncc(I)cc1C to COCCn1ccc(NC(=O)Nc2ccccn2)n1, the “Percent Effect” value rises from -6.497% to 7.746%.

Going from O=C(CCC1CCCN(C(=O)CCN2CCCCO2)C1)N1CCCC1 (centres undefined) to CNc1nc(N2CCN(Cc3ccsc3)C(CCO)C2)nc2c1CCC2 (centres undefined), the “Percent Effect” value falls from 3.672% to -11.96%.

Going from CCn1ccc(NC(=O)CN2C(=O)C(C)(C)c3ccccc32)n1 to COCCn1ccc(NC(=O)Nc2ccccc2)n1, the “Percent Effect” value falls from 112.9% to 3.766%.

With NC(=O)Cn1ccc(NC(=O)C2(c3cccc(F)c3)CCC2)n1 the “Percent Effect” value was -8.022%.
